High-throughput results as filed in PubChem.
FECH inh = inhibitors of human ferrochelatase; P22830; purified FECH, Ni-mesoporphyrin absorbance 550 nm; calls only at 10 µM (by protocol); hit rate 3.3% among 20,000; AID 1671448;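 active = enzyme reaction rate more than 3 SD below the solvent-only control wells on the same plate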;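 note: lower slope than DMSO wells means FECH inhibition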
Target sequence (P22830 whole entry, looked up): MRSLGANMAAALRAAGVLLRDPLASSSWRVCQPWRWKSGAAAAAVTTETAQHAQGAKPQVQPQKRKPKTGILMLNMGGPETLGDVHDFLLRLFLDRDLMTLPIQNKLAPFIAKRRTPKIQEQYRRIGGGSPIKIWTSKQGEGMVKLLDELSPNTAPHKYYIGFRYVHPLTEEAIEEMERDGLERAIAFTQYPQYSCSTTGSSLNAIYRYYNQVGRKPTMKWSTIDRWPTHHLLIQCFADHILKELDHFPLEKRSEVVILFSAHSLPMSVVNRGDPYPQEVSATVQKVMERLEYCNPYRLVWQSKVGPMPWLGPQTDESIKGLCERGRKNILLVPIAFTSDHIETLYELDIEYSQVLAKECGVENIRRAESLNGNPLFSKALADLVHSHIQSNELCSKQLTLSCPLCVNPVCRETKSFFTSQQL
Calls only; n = inactive; + = active, no number. This is one part of a sample in which hits are shown more often than they occur.

SMILES | FECH inh
O=C(O)c1[nH]ncc1CN1CCN(c2nsc3ccccc23)CC1 | n
O=C(CN1c2ccc(Br)cc2-c2ccccc2S1(=O)=O)NCCC1=CCCCC1 | +
Cc1ccc(-c2cc(N3CCN(S(C)(=O)=O)CC3)ncn2)cc1 | n
Cc1[nH]c2c(C)ccc(C)c2c1CC(=O)Nc1cnc2n1CCCC2 | n
C=CCNC(=O)CN1c2ccc(Br)cc2-c2ccccc2S1(=O)=O | +
Cc1ccc(C2=CC(c3ccccc3Cl)n3nc(NS(=O)(=O)c4ccccc4)nc3N2)cc1 (stereo not drawn) | +
CC(C)(C)c1cn(C2CCN(C(=O)CN3CCCCC3=O)CC2)nn1 | n
Cc1nc(C(=O)Nc2cccc(NC(=O)CCc3ccccc3)c2)c(C)o1 | n
Cc1ccc(Nc2nc(N3CCN(C)CC3)nc3c2cnn3-c2ccccc2)cc1 | n
O=C(NCCc1cnc[nH]1)c1ccc(CN2C(=O)CCn3nccc32)cc1 | n
CCCCN(C)C(=O)C1CCC(Cn2c(=O)c3sccc3n(CC(=O)N3CCCC3)c2=O)CC1 (stereo not drawn) | n
Cc1n[nH]c(C)c1CCCn1cnc(-c2ccccc2)c1-c1cccnc1 | n
COc1cccc(C(=O)Nc2ccc(Oc3c(C)nc4nc[nH]n4c3=O)cc2)c1 | n
COc1ccccc1CNC(=O)c1nc[nH]c1C(=O)N1CCc2ccccc2C1 | n
COc1cccc(CN(c2nc3nc(C)cc(C)n3n2)S(=O)(=O)c2ccc(C)cc2)c1 | n
CCN1C(SCC(=O)Nc2cc(Cl)ccc2OC)=NS(=O)(=O)c2ccccc21 | n
NC(=O)[C@@H]1CCCN1Cc1cn[nH]c1-c1ccc(F)cc1 | n
COc1ccc(Cn2c(CNS(=O)(=O)c3ccccc3)nc3cccnc32)cc1 | +
Cc1ccc(Cl)cc1N(C)C(=O)Cn1c(=O)c2cnc(-c3ccccc3)nc2n(C)c1=O | n
Cc1ccc(C2=CC(c3c(F)cccc3Cl)n3nc(NC(=O)CCc4ccccc4)nc3N2)cc1 (stereo not drawn) | n
COC(=O)c1ccccc1NS(=O)(=O)c1cc(N2C(=O)CCS2(=O)=O)ccc1C | n
OCCN1CCN(c2nc(Nc3ccc(F)cc3)c3cnn(-c4ccccc4)c3n2)CC1 | n
CCn1ncc(S(=O)(=O)N2CCC3(CCC(=O)N(C)CC3)CC2)c1C | n
CCc1c(C)nc2ncnn2c1Sc1ccc(NC(=O)C2CC2)cc1 | n
O=C(CN1c2ccc(Br)cc2-c2ccccc2S1(=O)=O)NCC1CCCO1 (stereo not drawn) | +
SMILES | FECH inh
O=C(c1ccco1)N1CCN(C(=O)C2CCCN(c3ncnc4c3nc3n4CCCCC3)C2)CC1 (stereo not drawn) | n
Cc1cc(C)n2ncc(C3CC(=O)Nc4c3c(-c3cccnc3)nn4C)c2n1 (stereo not drawn) | n
Cc1cccc(-c2cc(N3CCN(C(=O)Nc4ccccc4Br)CC3)ncn2)c1 | n
Cn1nc(C(F)(F)F)c2cc(C(=O)N3CC[C@H](O)[C@@H](O)C3)sc21 | n
Cc1cc(NC(=O)c2ccc(C(F)(F)F)cc2)n(-c2ncnc3c2cnn3-c2cccc(C)c2C)n1 | n
COc1ccc(S(N)(=O)=O)cc1-c1noc(C(C)(C)C)n1 | n
Cn1c(=O)n(CCOc2ccccc2)c(=O)c2cnc(-c3cccs3)nc21 | +
CCCc1cc(Sc2ccc(NC(=O)Nc3cccc(Cl)c3)cc2)n2ncnc2n1 | n
CCc1c(C)nc2ncnn2c1Sc1ccccc1NC(=O)Nc1ccc(C)cc1 | n
COC(=O)CC1=CC(=O)N(CC(=O)NCc2ccc(OC)cc2)c2ccccc2N1 | n
Cc1ccc(S(=O)(=O)NCc2nc3cccnc3n2C2CC2)cc1 | n
COc1ccc(S(=O)(=O)Nc2cnc(N3CC=C(c4ccccc4C)CC3)c(C(=O)O)c2)cc1 | n
Clc1cnc(N2CCN(Cc3ccccc3Cn3cccn3)CC2)nc1 | n
CCS(=O)(=O)N1CCN(c2cc(-c3cccc(C)c3)ncn2)CC1 | +
COCC(C)NC(=O)CN1c2ccc(F)cc2-c2ccccc2S1(=O)=O (stereo not drawn) | n
Cc1ccc(S(=O)(=O)NCc2nc3cccnc3n2CC(C)C)cc1Cl | n
O=C(c1cnn2cc(CCO)cnc12)N1CCOC(c2ccc(F)cc2)C1 (stereo not drawn) | n
CCc1c(C)nc2ncnn2c1Sc1ccc(NC(=O)Nc2ccccc2OC)cc1 | n
O=S(=O)(Nc1nc2n(n1)C(c1c(F)cccc1Cl)C=C(c1ccccc1)N2)c1ccccc1 (stereo not drawn) | +
COc1ccc(CNC(=O)C2CCCN2S(=O)(=O)c2ccc3c(c2)CCCC(=O)N3)cc1 (stereo not drawn) | n
CCOc1ccccc1NCc1nc2nc3c(c(=O)n2[nH]1)CCC3 | n
COc1ccc(Nc2nc(N3CCOCC3)nc3c2cnn3-c2ccccc2)cc1 | n
Cc1nnnn1-c1cccc(-c2n[nH]c(Cc3ccccc3)n2)c1 | n
CCOc1ccnc(N(C)Cc2noc(CC)n2)n1 | n
CCc1cc(Sc2ccccc2NC(=O)c2ccc(OC)cc2)n2nc(C)nc2n1 | n
SMILES | FECH inh
O=C(NCC1CCCCC1)c1nc[nH]c1C(=O)NCc1ccccc1 | +
Oc1cc(-c2cccc(Cl)c2)cc2c1OCCN(c1ncnc3nc[nH]c13)C2 | n
O=C(NC1CCCCC1)c1nc[nH]c1C(=O)NC1CCCC1 | n
COc1cc(F)c(C(=O)NCc2ccon2)c(F)c1 | n
Cc1nc(C(=O)N2CC[C@@H](c3ccc4ccccc4c3)[C@H](O)C2)c(C)o1 | n
O=C(CN1CCCN(Cc2cccc(F)c2)S1(=O)=O)Nc1ccc(F)cc1F | n
COc1ccc(NC(=O)CN2CCN(Cc3cccc(C)c3)S2(=O)=O)cc1Cl | +
Cn1ccn2ncc(C(=O)N(Cc3ccc4c(c3)OCO4)C3CC3)c12 | n
COc1ccc(Nc2nc(N3CCCCC3)nc3c2cnn3-c2ccccc2)cc1 | n
CCOc1ccccc1CNC(=O)Cn1c(=O)c2cnc(-c3ccccc3)nc2n(C)c1=O | n
Cc1cccnc1CN1CCN(C(=O)c2cnn3ccn(C)c23)CC1 | n
Cc1ccc(CNC(=O)c2[nH]cnc2C(=O)NC2CCCCC2)o1 | n
CCOC(=O)c1cc2ccsc2n1CC(=O)Nc1cccc(SC)c1 | n
Cc1ccc(NC(=O)NCCc2nc3cccnc3n2-c2ccccc2)c(Cl)c1 | n
CCc1ccc(NC(=O)CN2CCN(Cc3ccc(F)cc3Cl)S2(=O)=O)cc1 | n
COc1ccc(Nc2nc(N3CCC(C)CC3)nc3c2cnn3-c2ccccc2)cc1 | +
CCNC(=O)CN1c2ccc(Br)cc2-c2ccccc2S1(=O)=O | +
O=C(CN1CCN(Cc2ccc(F)cc2Cl)S1(=O)=O)NCc1ccccc1 | +
COc1cccc(NS(=O)(=O)c2cc(N3C(=O)CCS3(=O)=O)ccc2C)c1 | n
CC(C)c1ccc(NS(=O)(=O)c2ccc3c(c2)CCN3C(=O)CCC(=O)N2CCOCC2)cc1 | n
O=C(NCCc1ccc(F)cc1)N1CCC2(CCCNC2)C1 (stereo not drawn) | n
Cc1ccc(Cl)cc1NCc1cc(=O)n2[nH]c(-c3ccccc3C)nc2n1 | +
CCn1cc(CN(Cc2ccsc2)C(C)C)cn1 | n
COCC(C)NCCNc1cccnc1 (stereo not drawn) | n
CC(C)n1cnc2nc(CSc3ccccc3NC(=O)c3cccc(Cl)c3)cc(=O)n21 | n
CCC(=O)Nc1nc2n(n1)C(c1c(F)cccc1Cl)C=C(c1ccc(C)cc1)N2 (stereo not drawn) | n
COc1ccccc1CNC(=O)c1[nH]cnc1C(=O)NC1CCc2ccccc21 (stereo not drawn) | +
CCc1cccc(NC(=O)CN2CCN(Cc3ccccc3C)S2(=O)=O)c1 | n
